# PubChem BioAssay (NCATS)
# Where “and” joins values, the source holds several entries; their conditions need not be identical. Identical values can stand only once. Inconclusive results are not listed. Where a call stands in place of a potency, no number is given. Calls of active or inactive are those of the source. Calls follow the shape of the dose curve; as a rule, active = well fitted inhibition curve with a large enough effect; inconclusive = small, poorly fitted or top-dose-only effect; inactive = flat fitted curve, though single readings scatter.
# Molecular target: Voltage-gated inwardly rectifying potassium channel KCNH2 (Homo sapiens) (UniProt Q12809)
# Sequence (Q12809 whole entry, looked up): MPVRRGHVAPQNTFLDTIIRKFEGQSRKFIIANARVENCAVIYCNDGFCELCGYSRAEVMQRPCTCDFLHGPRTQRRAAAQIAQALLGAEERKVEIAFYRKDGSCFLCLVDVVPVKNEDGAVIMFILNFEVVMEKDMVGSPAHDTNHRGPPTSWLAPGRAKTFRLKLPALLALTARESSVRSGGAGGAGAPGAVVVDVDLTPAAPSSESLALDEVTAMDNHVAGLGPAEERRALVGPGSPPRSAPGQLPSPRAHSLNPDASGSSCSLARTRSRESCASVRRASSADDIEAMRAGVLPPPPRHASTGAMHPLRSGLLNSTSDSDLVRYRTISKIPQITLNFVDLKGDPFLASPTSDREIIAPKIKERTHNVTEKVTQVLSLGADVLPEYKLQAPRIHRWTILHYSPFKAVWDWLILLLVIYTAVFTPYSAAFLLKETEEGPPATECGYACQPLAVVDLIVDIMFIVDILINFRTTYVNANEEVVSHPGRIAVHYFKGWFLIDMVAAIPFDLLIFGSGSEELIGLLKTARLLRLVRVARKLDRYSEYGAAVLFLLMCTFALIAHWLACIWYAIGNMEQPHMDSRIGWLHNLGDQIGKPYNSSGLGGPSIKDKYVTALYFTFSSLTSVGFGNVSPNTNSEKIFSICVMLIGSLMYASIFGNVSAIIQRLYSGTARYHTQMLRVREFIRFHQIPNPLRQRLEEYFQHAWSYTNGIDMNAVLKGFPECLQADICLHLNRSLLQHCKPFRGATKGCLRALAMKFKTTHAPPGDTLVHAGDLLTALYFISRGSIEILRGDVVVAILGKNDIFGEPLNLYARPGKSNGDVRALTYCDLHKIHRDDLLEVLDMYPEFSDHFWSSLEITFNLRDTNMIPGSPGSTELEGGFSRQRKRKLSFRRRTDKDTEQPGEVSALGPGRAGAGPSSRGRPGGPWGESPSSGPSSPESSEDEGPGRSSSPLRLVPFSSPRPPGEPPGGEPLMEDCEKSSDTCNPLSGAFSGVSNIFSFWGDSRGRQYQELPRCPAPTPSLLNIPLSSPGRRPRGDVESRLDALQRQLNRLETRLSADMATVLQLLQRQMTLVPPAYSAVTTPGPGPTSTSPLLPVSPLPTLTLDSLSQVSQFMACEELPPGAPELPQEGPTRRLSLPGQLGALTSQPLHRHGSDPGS
# Assay: qHTS Assay for Small Molecule Inhibitors of the Human hERG Channel Activity (AID 588834);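 also: lower thallium flux fluorescence means stronger hERG block; nearly all actives have a fitted effect of over 50% in size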
# Settings: U2OS BacMam hERG, FluxOR thallium flux fluorescence; series mostly up to 46.1 µM
# Summary of the method: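 In hERG-transduced U2OS cells, dye-loaded for 1 hr at room temperature in dark, test compounds incubated 10 min at 37 °C before thallium stimulation. AC50 values derived by Hill modelling of concentration-response.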
# Potency is read from the fitted curve at half-maximal effect.
row,SMILES,Potency
1,Cc1cc(=O)c2c(O)c3c(O)cc(=O)c4c3c3c(cc(O)c1c23)C(C)(C)C=4O,3.98 µM (active)
2,CC(C)(S)[C@@H](N)C(=O)O,inactive
3,O=C(O)c1cn(-c2ccc(F)cc2)c2cc(N3CCNCC3)c(F)cc2c1=O,inactive
4,CC(C)c1ccc2oc3nc(N)c(C(=O)O)cc3c(=O)c2c1,inactive
5,N=C(N=C(N)N)N1CCOCC1,inactive
6,C[C@H](Cn1cnc2c(N)ncnc21)OCP(=O)(O)O,inactive
7,O=c1oc2cc(O)ccc2s1,inactive
8,CC1=C(C)C(=O)C(C(CCCCCC(=O)O)c2ccccc2)=C(C)C1=O (stereo unspecified),inactive
9,O=C(OC1C[C@H]2CC[C@@H](C1)[N+]21CCCC1)C(O)(c1ccccc1)c1ccccc1 (stereo partly specified),inactive
10,Nc1cc(C(Cl)=C(Cl)Cl)c(S(N)(=O)=O)cc1S(N)(=O)=O,inactive
11,COc1ccc(C2(C#N)CCC(C(=O)O)CC2)cc1OC1CCCC1 (stereo unspecified),inactive
12,CCC[C@@H]1C[C@@H](C(=O)N[C@@H]([C@H]2O[C@H](SC)[C@H](O)[C@@H](O)[C@H]2O)[C@@H](C)O)N(C)C1,inactive
13,N=C(N)c1ccc2cc(OC(=O)c3ccc(N=C(N)N)cc3)ccc2c1,inactive
14,CCN(CCO)CCCC(C)Nc1ccnc2cc(Cl)ccc12 (stereo unspecified),inactive
15,Cc1c(OCC(F)(F)F)ccnc1CS(=O)c1nc2ccccc2[nH]1 (stereo unspecified),inactive
16,CN(c1nccc(=O)[nH]1)C1CCN(c2nc3ccccc3n2Cc2ccc(F)cc2)CC1,1.78 µM (active)
17,CCOc1cc(CC(=O)N[C@@H](CC(C)C)c2ccccc2N2CCCCC2)ccc1C(=O)O,inactive

row,SMILES,Potency
1,CN(C)C(=O)COC(=O)Cc1ccc(OC(=O)c2ccc(N=C(N)N)cc2)cc1,inactive
2,CCCCCCCCOc1ccccc1C(=O)Nc1ccc(C(=O)OCC[N+](C)(CC)CC)cc1,inactive
3,Cc1ncc([N+](=O)[O-])n1CC(C)O (stereo unspecified),inactive
4,C[Se]CCC(N)C(=O)O (stereo unspecified),inactive
5,CCOC(=O)c1c(C)n(C)c2ccc(O)cc12,inactive
6,CC[C@]1(O)C[C@H]2CN(CCc3c([nH]c4ccccc34)[C@@](C(=O)OC)(c3cc4c(cc3OC)N(C=O)[C@H]3[C@@](O)(C(=O)OC)[C@H](OC(C)=O)[C@]5(CC)C=CCN6CC[C@]43[C@@H]65)C2)C1,inactive
7,O=C(NC(Cc1cc(=O)[nH]c2ccccc12)C(=O)O)c1ccc(Cl)cc1 (stereo unspecified),inactive
8,C[C@]12CCC(=O)C=C1CC[C@@H]1[C@H]2[C@@H](O)C[C@@]2(C)[C@H]1CC[C@]2(O)C(=O)CO,inactive
9,CNC[C@@H](O)[C@@H](O)[C@H](O)[C@H](O)CO,inactive
10,O=P(O)(O)C(O)(Cn1ccnc1)P(=O)(O)O,inactive
11,CCCCN(CCCC)CCC(O)c1cc2c(Cl)cc(Cl)cc2c2cc(C(F)(F)F)ccc12 (stereo unspecified),0.398 µM (active)
13,Cc1c(C(=O)NN2CCCCC2)nn(-c2ccc(Cl)cc2Cl)c1-c1ccc(Cl)cc1,2.82 µM (active)
14,Cc1cc2cc3c(C)cc(=O)oc3c(C)c2o1,inactive
15,CCCCCCCCCCCCCCCCCCCCCCO,inactive
16,CN1C(C(=O)Nc2ccccn2)=C(O)c2sccc2S1(=O)=O,inactive

# Molecular target: Luciferin 4-monooxygenase (Photinus pyralis) (UniProt P08659)
# Sequence (P08659 whole entry, looked up): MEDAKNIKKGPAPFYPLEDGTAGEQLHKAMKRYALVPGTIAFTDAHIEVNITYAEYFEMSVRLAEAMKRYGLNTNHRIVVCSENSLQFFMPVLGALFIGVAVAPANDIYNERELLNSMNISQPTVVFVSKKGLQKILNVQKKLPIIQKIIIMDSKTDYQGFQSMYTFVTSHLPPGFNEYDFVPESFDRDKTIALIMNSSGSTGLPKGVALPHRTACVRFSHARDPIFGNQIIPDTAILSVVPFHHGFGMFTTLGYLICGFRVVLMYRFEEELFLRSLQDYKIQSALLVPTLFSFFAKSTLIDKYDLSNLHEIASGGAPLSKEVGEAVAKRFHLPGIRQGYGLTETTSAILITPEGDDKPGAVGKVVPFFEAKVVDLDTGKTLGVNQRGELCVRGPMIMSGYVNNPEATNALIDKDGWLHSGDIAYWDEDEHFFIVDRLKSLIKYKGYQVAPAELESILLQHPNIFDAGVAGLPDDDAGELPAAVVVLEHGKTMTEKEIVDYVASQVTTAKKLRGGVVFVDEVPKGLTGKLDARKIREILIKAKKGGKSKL
# Assay: Biochemical firefly luciferase enzyme assay for NPC (AID 624030); also: nearly all actives have a fitted effect of over 70% in size
# Settings: purified P. pyralis luciferase, luminescence, 5 min; series mostly up to 58.6 µM
# Summary of the method: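 Direct inhibition of firefly luciferase enzyme (10 nM final, 50 mM Tris Acetate) assessed by luminescence within 5 minutes. Percent activity scaled between DMSO and PTC124 positive control, with concentration-effect curves classified by fit quality and response.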
row,SMILES,Potency
1,Cc1cc(=O)c2c(O)c3c(O)cc(=O)c4c3c3c(cc(O)c1c23)C(C)(C)C=4O,inactive
2,CC(C)(S)[C@@H](N)C(=O)O,inactive
3,O=C(O)c1cn(-c2ccc(F)cc2)c2cc(N3CCNCC3)c(F)cc2c1=O,inactive
4,CC(C)c1ccc2oc3nc(N)c(C(=O)O)cc3c(=O)c2c1,405 nM (active)
5,N=C(N=C(N)N)N1CCOCC1,inactive
6,C[C@H](Cn1cnc2c(N)ncnc21)OCP(=O)(O)O,inactive
7,O=c1oc2cc(O)ccc2s1,inactive
8,CC1=C(C)C(=O)C(C(CCCCCC(=O)O)c2ccccc2)=C(C)C1=O (stereo unspecified),inactive
9,O=C(OC1C[C@H]2CC[C@@H](C1)[N+]21CCCC1)C(O)(c1ccccc1)c1ccccc1 (stereo partly specified),inactive
10,Nc1cc(C(Cl)=C(Cl)Cl)c(S(N)(=O)=O)cc1S(N)(=O)=O,inactive
11,COc1ccc(C2(C#N)CCC(C(=O)O)CC2)cc1OC1CCCC1 (stereo unspecified),inactive
12,CCC[C@@H]1C[C@@H](C(=O)N[C@@H]([C@H]2O[C@H](SC)[C@H](O)[C@@H](O)[C@H]2O)[C@@H](C)O)N(C)C1,inactive
13,N=C(N)c1ccc2cc(OC(=O)c3ccc(N=C(N)N)cc3)ccc2c1,inactive
14,CCN(CCO)CCCC(C)Nc1ccnc2cc(Cl)ccc12 (stereo unspecified),inactive
15,Cc1c(OCC(F)(F)F)ccnc1CS(=O)c1nc2ccccc2[nH]1 (stereo unspecified),inactive
16,CN(c1nccc(=O)[nH]1)C1CCN(c2nc3ccccc3n2Cc2ccc(F)cc2)CC1,inactive
17,CCOc1cc(CC(=O)N[C@@H](CC(C)C)c2ccccc2N2CCCCC2)ccc1C(=O)O,inactive

row,SMILES,Potency
1,CN(C)C(=O)COC(=O)Cc1ccc(OC(=O)c2ccc(N=C(N)N)cc2)cc1,inactive
2,CCCCCCCCOc1ccccc1C(=O)Nc1ccc(C(=O)OCC[N+](C)(CC)CC)cc1,inactive
3,Cc1ncc([N+](=O)[O-])n1CC(C)O (stereo unspecified),inactive
4,C[Se]CCC(N)C(=O)O (stereo unspecified),inactive
5,CCOC(=O)c1c(C)n(C)c2ccc(O)cc12,inactive
6,CC[C@]1(O)C[C@H]2CN(CCc3c([nH]c4ccccc34)[C@@](C(=O)OC)(c3cc4c(cc3OC)N(C=O)[C@H]3[C@@](O)(C(=O)OC)[C@H](OC(C)=O)[C@]5(CC)C=CCN6CC[C@]43[C@@H]65)C2)C1,inactive
7,O=C(NC(Cc1cc(=O)[nH]c2ccccc12)C(=O)O)c1ccc(Cl)cc1 (stereo unspecified),inactive
8,C[C@]12CCC(=O)C=C1CC[C@@H]1[C@H]2[C@@H](O)C[C@@]2(C)[C@H]1CC[C@]2(O)C(=O)CO,inactive
9,CNC[C@@H](O)[C@@H](O)[C@H](O)[C@H](O)CO,inactive
10,O=P(O)(O)C(O)(Cn1ccnc1)P(=O)(O)O,inactive
11,CCCCN(CCCC)CCC(O)c1cc2c(Cl)cc(Cl)cc2c2cc(C(F)(F)F)ccc12 (stereo unspecified),inactive
12,O=C(NCC1CCCCN1)c1cc(OCC(F)(F)F)ccc1OCC(F)(F)F (stereo unspecified),inactive
13,Cc1c(C(=O)NN2CCCCC2)nn(-c2ccc(Cl)cc2Cl)c1-c1ccc(Cl)cc1,inactive
14,Cc1cc2cc3c(C)cc(=O)oc3c(C)c2o1,inactive
15,CCCCCCCCCCCCCCCCCCCCCCO,inactive
16,CN1C(C(=O)Nc2ccccn2)=C(O)c2sccc2S1(=O)=O,inactive
